CYP2C9 act – activators of human CYP2C9; AID 1024; 96,000 compounds, 1.4% hits; P11712; recombinant CYP2C9, luciferin-H conversion, luminescence; hits give high values; factor 1 = untreated enzyme, 0 = blocked; activation factor at 5 µM;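 active = activation factor of 2 or more for CYP2C9 at a 5 µM dose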
CYP2C19 inhib – human CYP2C19 inhibition; P33261; CYP2C19 Supersomes, luciferin-H EGE luminescence, 30 min; inhibition, % at 5 µM; 96,000 compounds, 21% hits; AID 778;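 active = CYP2C19 inhibition above a set limit at 5 µM in the primary screen, cut at about 50% in these data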
sEH inhibitor – inhibitors of human soluble epoxide hydrolase | 91,000 compounds, 0.34% hits | inhibition, % at 2 µM | P34913 | recombinant human sEH enzymatic activity assay; in the data active = inhibition above about 80%
Target sequence (P34913 whole entry, looked up): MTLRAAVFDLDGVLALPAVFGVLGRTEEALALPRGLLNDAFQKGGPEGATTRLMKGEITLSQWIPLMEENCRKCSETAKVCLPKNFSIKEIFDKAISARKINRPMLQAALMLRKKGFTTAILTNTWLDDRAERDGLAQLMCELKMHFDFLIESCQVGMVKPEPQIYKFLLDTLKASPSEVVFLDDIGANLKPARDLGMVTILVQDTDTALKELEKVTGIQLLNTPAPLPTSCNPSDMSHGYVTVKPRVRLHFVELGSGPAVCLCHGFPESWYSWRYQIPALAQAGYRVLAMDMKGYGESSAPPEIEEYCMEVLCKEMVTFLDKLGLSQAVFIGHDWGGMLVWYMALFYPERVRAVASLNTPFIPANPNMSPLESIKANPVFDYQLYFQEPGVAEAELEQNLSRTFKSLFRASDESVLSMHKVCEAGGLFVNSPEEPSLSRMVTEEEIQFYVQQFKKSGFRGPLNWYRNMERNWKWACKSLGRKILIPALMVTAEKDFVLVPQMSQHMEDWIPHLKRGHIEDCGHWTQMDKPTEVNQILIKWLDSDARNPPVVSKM
CYP2C19 activ – cytochrome P450 2C19 (human) activation; P33261; recombinant CYP2C19, luciferin-H EGE luminescence; hits give high values; 0 = fully inhibited enzyme, 1 = untreated enzyme; activation factor at 5 µM; 96,000 tested, under 10 active;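 active = activation factor of at least 2 at 5 µM in the primary screen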
sEH act – soluble epoxide hydrolase (human) activation. P34913. purified human sEH enzymatic activity, activator screen. activation, % at 2 µM. 91,000 compounds, 0.04% hits; in the data active = activation above about 37%
CYP2C9 inhib – blocks human cytochrome P450 2C9; P11712; CYP2C9 Supersomes, luciferin-H conversion, luminescence; inhibition, % at 5 µM; 96,000 compounds, 20% hits; AID 777;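 active = blocking of liver enzyme CYP2C9 beyond about 50% at 5 µM, limit read from the data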
A number is an active result; . = inactive; / = no result shown. Sampled rows, rich in hits. Any-hit rate of the full collection: about 27%.

SMILES	CYP2C9 act	CYP2C19 inhib	sEH inhibitor	CYP2C19 activ	sEH act	CYP2C9 inhib
O=C(NCc1ccccc1)c1ccc2c(c1)C(=O)N(CC1CCCO1)C2=O (stereo unspecified)	.	.	.	.	.	.
CCC(CC)C(=O)N1c2ccc(F)cc2CCC1C (stereo unspecified)	.	.	.	.	.	74
O=C(c1ccccc1)N1CCN(Cc2c[nH]c3ccccc23)CC1	.	64.8	.	.	.	.
CCN(CC)C(=O)Cn1cc(/C=C(\C#N)C(=O)N2CCN(c3ccccc3)CC2)c2ccccc21	.	71	.	.	.	56
O=C(O)c1ccc(C2CCCCC2)cn1	.	.	.	.	.	.
COc1cc(C(=O)N2CCC(c3nc(-c4cccnc4)no3)CC2)cc(OC)c1OC	.	.	.	.	.	.
Cn1c(CNC(=O)c2ccc(Cl)c(Cl)c2)nnc1SCC(=O)Nc1sc2c(c1C#N)CCCC2	.	.	.	.	.	.
COc1ccccc1NC(=O)c1nn(C)cc1Br	2.2	.	.	.	.	.
COc1ccc([N+](=O)[O-])cc1C1NN=C(c2ccccc2O)S1 (stereo unspecified)	.	.	.	.	.	.
O=C(O)c1c[nH]c2ccc(S(=O)(=O)N3CCOCC3)cc12	.	.	/	.	/	.
Cc1ccc(NC(=S)N/N=C/c2ccc(OCCC(C)C)cc2)c(C)c1	.	.	.	.	.	64.7
CCN1CCN(c2oc(COc3ccc(-c4ccccc4)cc3)nc2C#N)CC1	.	93	.	.	.	81
COc1ccc(OCC(=O)N2CCN(C(=O)c3cccc4ccccc34)CC2)cc1	.	.	.	.	.	.
COc1ccc(N2CCN(c3oc(COc4ccccc4Cl)nc3C#N)CC2)cc1	.	.	/	.	/	56.5
CCn1c(SCC(=O)Nc2ccc(OCc3ccccc3)cc2)nnc1-c1ccco1	.	.	/	.	/	.
CCN(C(=S)Nc1ccccc1F)C1CCCCC1	.	.	.	.	.	.
O=C(CN(Cc1ccc2c(c1)OCO2)C(=O)CNS(=O)(=O)c1ccccc1)NCc1ccco1	.	74	.	.	.	.
CCCCCNC(=O)Cc1cc(=O)[nH]c(=O)[nH]1	.	.	.	.	.	.
O=[N+]([O-])c1ccc(NCCNS(=O)(=O)c2ccccc2)c(C(F)(F)F)c1	.	87.8	.	.	.	74.8
Cc1c(NS(=O)(=O)c2ccc3c(c2)CCN3C(=O)C2CC2)c(=O)n(-c2ccccc2)n1C	.	.	/	.	/	.
O=C(c1ccccc1Cl)N1N=C(c2ccc(Br)cc2)CC1c1nc2ccccc2[nH]1 (stereo unspecified)	.	50.1	.	.	.	67.1
CCC(C)NCCCCOc1ccc(C)cc1[N+](=O)[O-] (stereo unspecified)	.	.	.	.	.	.
Cc1ccccc1-c1nc(-c2cccnc2)no1	.	62	.	.	.	.
CCCCOC(=O)Cn1c(=O)oc2ccc(C)cc21	2.2	.	.	.	.	.
COC(=O)c1nnn(-c2nonc2N)c1CN1CCc2ccccc21	.	96	.	.	.	72
SMILES	CYP2C9 act	CYP2C19 inhib	sEH inhibitor	CYP2C19 activ	sEH act	CYP2C9 inhib
COc1ccc(S(=O)(=O)NC(CC(=O)NCC2CCCO2)c2ccco2)cc1 (stereo unspecified)	.	.	.	.	.	.
Clc1ccc(C2CC(c3ccccc3)Nc3ncnn32)cc1 (stereo unspecified)	.	75	/	.	/	.
O=C(CCOc1ccccc1)Nc1ccccc1	.	61.6	.	.	.	.
CC(C)(C)c1nnc(NC(=O)NS(=O)(=O)c2ccccc2)s1	.	.	.	.	.	.
Cc1ccc(Nc2c([N+](=O)[O-])c(=O)n(C)c3ccccc23)cc1C	.	63.8	.	.	.	.
COc1ccc([N+](=O)[O-])cc1NC(=S)Nc1ccccc1	.	50.4	.	.	.	.
O=C(CCNS(=O)(=O)c1cccc2nsnc12)N1CCN(c2ccccn2)CC1	.	66	.	.	.	.
Nc1ccc(S(=O)(=O)N2CCCC2)cc1	.	.	.	.	.	.
CCCCn1c(=NC(=O)c2cccnc2)c(C#N)cc2c(=O)n3cccc(C)c3nc21	.	.	.	.	.	.
CCSc1nc2c(cnn2-c2ccc(C)c(C)c2)c(=O)[nH]1	.	.	.	.	.	.
Cc1sc2ncn(CCC(=O)O)c(=O)c2c1C	3.2	.	.	.	.	.
Cc1ccc(Cn2nnc3c(=O)[nH]c(C(=O)NCc4ccco4)nc32)cc1	.	.	/	.	/	.

Assay outcomes as filed in PubChem.
